In ChEMBL document CHEMBL4296182, “CO-ADD screening of NIH NCI Diversity Set V”:
For part of these data: Measured potencies and affinities stand elsewhere.

Assays:
Staphylococcus aureus = assay: Antibacterial activity against Staphylococcus aureus MRSA ATCC 43300 (CO-ADD:GP_020); MIC in CAMBH media using NBS plates, by Resazurin F(560/590); assay type: functional; conditions: Concentration 20 uM, ASSAY_TEST Inhibition of Bacterial Growth, detection method Resazurin, Fluorescence (ex560/em590), MEDIA CAMHB, plate type 384well, CORNING #3640, time 18 hr
Acinetobacter baumannii = assay: Antibacterial activity against Acinetobacter baumannii ATCC 19606 (CO-ADD:GN_034); MIC in CAMBH media using NBS plates, by Resazurin F(560/590); assay type: functional; conditions: Concentration 20 uM, ASSAY_TEST Inhibition of Bacterial Growth, detection method Resazurin, Fluorescence (ex560/em590), MEDIA CAMHB, plate type 384well, CORNING #3640, time 18 hr
Escherichia coli = assay: Antibacterial activity against Escherichia coli ATCC 25922 (CO-ADD:GN_001); MIC in CAMBH media using NBS plates, by Resazurin F(560/590); assay type: functional; conditions: Concentration 20 uM, ASSAY_TEST Inhibition of Bacterial Growth, detection method Resazurin, Fluorescence (ex560/em590), MEDIA CAMHB, plate type 384well, CORNING #3640, time 18 hr
Klebsiella pneumoniae = conditions: Concentration 20 uM; ASSAY_TEST Inhibition of Bacterial Growth; detection method Absorption (OD600); MEDIA CAMHB; plate type 384well; NBS; CORNING #3640; time 18 hr
Candida albicans = conditions: 20 µM
Cryptococcus neoformans = conditions: Concentration 20 uM; ASSAY_TEST Inhibition of Fungal Growth; detection method Resazurin; Absorption (OD600-OD570); plate type 384well; NBS; CORNING #3640

Structure (SMILES) | Inhibition (Staphylococcus aureus) [%] | Inhibition (Acinetobacter baumannii) [%] | Inhibition (Escherichia coli) [%] | Inhibition (Klebsiella pneumoniae) [%] | Inhibition (Candida albicans) [%] | Inhibition (Cryptococcus neoformans) [%]
CCOC(=O)C(=O)Cc1nc2ccccc2s1 | 2.9 | -6.12 | 10.05 | 6.52 | 16 | -6.27
O=Cc1c[nH]c2ncccc12 | 3.78 | -8.67 | 4.47 | 13.98 | 4.83 | -7.37
COc1ccc2nc(-c3ccc(Cl)cc3)cc(C(=O)O)c2c1 | -2.13 | -6.37 | 6.47 | 11.49 | 35.6 | -9.35
CCOC(=O)c1c(O)cc(C)nc1O | 3.86 | -15.92 | 14.23 | 12.49 | 3.14 | 13.8
CCOc1ccc(NC(=O)N(O)C2(C#N)CCCCC2)cc1 | 13.16 | 8.44 | 2.02 | 18.05 | 5.54 | -2.32
COc1ccc2nc3cc(Cl)ccc3c(C#N)c2c1 | 10.22 | 12.04 | 6.91 | 7.74 | 4.11 | -4.51
CCC(CC)NCCOC(=O)c1ccc([N+](=O)[O-])cc1 | -1.24 | -9.59 | 5.41 | 5.67 | 0.5 | -8.44
CC(=O)N1C(=O)C2(NCC(C)N2)c2ccccc21 (configuration not stated) | 7.15 | -16.52 | 6.45 | 10.18 | 2.13 | -1.95
O/N=C(/c1ccccc1)c1ccc2c3c(cccc13)CC2 | -1.68 | -12.52 | 6.08 | 9.85 | 11.2 | -8.52
O=C(c1ccccc1)c1ccccc1C(=O)c1ccccc1 | 16.85 | 12.71 | 4.94 | 16.03 | 2.49 | -5.73
Nc1ccccc1-n1nc2ccc3ccccc3c2n1 | -2.24 | -24.16 | 7.22 | 6.99 | 3.16 | -10.55
CC(C)(C)N1CCC1CN (configuration not stated) | 2.17 | -8.31 | 10.97 | 10.11 | 3.04 | -5.34
O=C1CSC(c2cccs2)N1c1nncs1 (configuration not stated) | 13.4 | -18.82 | 13.34 | 3.03 | -0.07 | -10.32
Cn1ncc2c(Nc3ccc([N+](=O)[O-])cc3)nc(Cl)nc21 | -16.06 | 3.27 | -14.4 | -8.72 | -1.97 | -3.09
N#CCS(=O)(=O)c1cccc[n+]1[O-] | 7.02 | -20.49 | 18.56 | 15.26 | 4.91 | -4.09
CCOC(=O)/C=C/c1ccc(C(=O)OCC)[nH]1 | 42.73 | 10.2 | 20.38 | 8.24 | 7.12 | 8.93
CCCCNc1nc(N)ncc1[N+](=O)[O-] | 5.28 | -8.97 | 14 | 10.57 | 8.4 | -15.62
CC1(c2ccc3ccccc3c2)CCC(=O)O1 (configuration not stated) | 11.1 | -6.13 | 7.71 | 5.94 | 2.15 | -9.46
CCC(C)N=C(S)Nc1ccccc1 (configuration not stated) | -4.21 | 6.89 | 4.84 | 5.07 | 5.4 | -3.02

Structure (SMILES) | Inhibition (Staphylococcus aureus) [%] | Inhibition (Acinetobacter baumannii) [%] | Inhibition (Escherichia coli) [%] | Inhibition (Klebsiella pneumoniae) [%] | Inhibition (Candida albicans) [%] | Inhibition (Cryptococcus neoformans) [%]
c1ccc(-c2ccc(-c3nccc4ccccc34)[nH]2)cc1 | -4.96 | -13.85 | 6.1 | 4.74 | 14 | -7.81
c1ccc(-c2cc3ccccc3[nH]2)cc1 [2-PHENYL-1H-INDOLE] | 0.91 | -19.68 | 16.97 | 15.65 | 3.85 | -3.77
CC(=C/c1ccccc1)/C=C1/NC(=S)NC1=O | 2.65 | 4.35 | -0.7 | 10.87 | 2.17 | -5.48
CCOC(=O)CCCN(c1[nH]c(C)c(C)c1C#N)S(=O)(=O)c1ccc(C)cc1 | 20.71 | -4.29 | 15.68 | 14.1 | -2.66 | -4.37
CN(/N=N/c1[nH]cnc1C(=O)NN)C1CCCCC1 | 8.69 | 8.54 | -4.79 | 11.56 | 3.97 | -4.73
c1ccc2c(c1)Nc1ccncc1S2 | 6.69 | -7.03 | 3.1 | 3.6 | 2.27 | -9.93
Cc1nc(SCC(=O)O)n[nH]1 [TIAZOTIC ACID] | 14.48 | -8.95 | 7.99 | 14.92 | 2.04 | -0.18
COc1ccc(NC(=O)CC(C)=O)c(OC)c1 | 5.13 | -8.6 | 1.4 | 22.3 | 0.23 | -3.01
Cc1cc(NC(=O)c2ccccc2)c(Cl)cc1N | 13.14 | 13.32 | 3.07 | 14.81 | 3.76 | -3.43
CSC(=O)NC(=O)NC(=O)c1ccc([N+](=O)[O-])cc1 | 9.19 | 0.18 | 3.52 | 12.66 | -0.48 | 44.26
Nc1nc(N)c(/C=N/c2ccc(Br)cc2)c(Nc2ccc(Br)cc2)n1 | -2.53 | -11.54 | 5.75 | -1.66 | -1.08 | 1.82
CN1CCN(C(=O)Nc2ccc([N+](=O)[O-])cc2)CC1 | 7.33 | 6.21 | 0.54 | 6.75 | 1.28 | -7.02
Nc1o[nH]c(=O)c1C1CCCCC1 | 7.44 | -3.3 | 16.54 | 10.69 | 1.7 | -0.63
OC1(Cc2ccccc2)CCNCC1 | 8.09 | -10.57 | 6.88 | 12.17 | 7.54 | -0.07
COc1cc(NC(=O)CCl)ccc(=O)c1 | -5.48 | 6.09 | 9.48 | 4.54 | 1.92 | -8.46
CCN(CC)CCNc1c(C)nc(C#N)c(N)[n+]1[O-] | 6.23 | -9.24 | 11.24 | 8.95 | 2.9 | -16.29
Cc1cc(C)n(C(=N)NC(=O)c2ccc([N+](=O)[O-])cc2)n1 | 1.83 | 1.39 | -7.33 | 8.27 | 3.88 | 44.63
CN(CCC#N)c1ccc(/C=C(\C#N)c2cccc(C(F)(F)F)c2)cc1 | -1.81 | 5.38 | -0.01 | 0.85 | 3.04 | -3.8
